Experimental data from PubChem BioAssay AID720582 (The Scripps Research Institute Molecular Screening Center, 2013).
Among all 370,000 compounds or so, about 2,300 (0.62%) were called active.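 Rule for the calls: active = inhibition above a per-campaign cutoff equal to the mean of compounds falling between control-based bounds plus 3 SD (cut at about 20% in these data); inactive = the rest.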 The sample as a whole holds a higher share of actives than the screen did.

target: Disintegrin and metalloproteinase domain-containing protein 10 (Homo sapiens) (UniProt O14672); test: blockers of ADAM10 peptide cleavage – biochemical, QFRET, HTS, primary screen (AID 720582); conditions: recombinant ADAM10, EDANS/DABCYL FRET peptide cleavage, 3 h; at 7 µM; active compounds read high;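 note: 0% = DMSO wells while the 100% control is not disclosed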
Sequence (O14672 214-748 limits assumed): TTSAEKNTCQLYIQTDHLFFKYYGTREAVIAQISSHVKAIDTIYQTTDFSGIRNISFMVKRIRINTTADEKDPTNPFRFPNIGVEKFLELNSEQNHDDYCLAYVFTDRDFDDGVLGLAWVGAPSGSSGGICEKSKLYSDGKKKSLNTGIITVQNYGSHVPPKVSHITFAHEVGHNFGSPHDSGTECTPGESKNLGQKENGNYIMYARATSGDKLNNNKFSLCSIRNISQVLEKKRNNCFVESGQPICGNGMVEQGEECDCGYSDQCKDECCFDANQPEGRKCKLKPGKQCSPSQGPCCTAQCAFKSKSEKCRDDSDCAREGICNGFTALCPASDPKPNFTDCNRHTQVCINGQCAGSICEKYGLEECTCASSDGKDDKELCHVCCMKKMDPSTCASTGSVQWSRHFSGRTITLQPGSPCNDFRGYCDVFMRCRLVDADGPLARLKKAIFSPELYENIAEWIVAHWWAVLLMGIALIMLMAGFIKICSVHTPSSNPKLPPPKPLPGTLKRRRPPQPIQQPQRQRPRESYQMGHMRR

inhibition, active:
CCC(C(=O)OCC(=O)Nc1ccccc1-c1ccccc1)c1ccccc1 (stereo not given) 20.3%
COc1ccc(OCCCn2cccc2/C=C2/C(=N)N3OC(C)=CC3=NC2=O)cc1 24.4%
COc1cc(/C=N/O)cc(Br)c1OS(=O)(=O)c1ccc(C)cc1 21.9%
C[C@@]12C(=O)N(c3cccc(Br)c3)C(=O)N1[C@H](c1ccc(Cl)cc1)[C@@H]1C(=O)N(C3CCCCC3)C(=O)[C@@H]12 31.7%
COc1ccc(C(CCN(Cc2ccc(OC)c(OC)c2)C(=O)CCl)c2ccccc2)cc1 (stereo not given) 28%
CCC(C)(C)c1ccc(Oc2ccc(NC(=O)COC(=O)C3=COCCO3)cc2)cc1 35.7%
Cc1ccc(/C=N/NC(=O)CSc2nc3ccccc3o2)cc1 22.1%
Cc1ccc(N2C(=O)N3[C@@H]4c5ccccc5OC[C@@H]4[C@@H](c4ccccc4)[C@@]3(C)C2=O)cc1 20.3%
Cc1cc(C)cc(NC(=O)CSCc2cnn(-c3ccccc3)c2-n2cccc2)c1 20.7%
CC(C)(C)OC(=O)CNC(=O)c1[nH]cnc1C(=O)N[C@@H](Cc1ccccc1)C(=O)OCc1ccccc1 27%

inhibition, inactive:
CC(NC(=O)COc1ccccc1)C(=O)NC1=NCCS1 (stereo not given) -1.01%
C=CCN1C(=O)[C@@H](CC(=O)NCCCOCCCC)[C@]2(C(=O)OCC)CCCCC/C=C/12 -1.99%
Clc1ccc(-n2c(SC/C=C/c3ccccc3)nnc2-c2ccco2)cc1 15.1%
O=C1CC[C@@]23CCCN2C(=O)CCC[C@H]3[C@H]1Cc1ccccc1 -4.62%
COc1cccc(C2CC(c3cccs3)=NN2C(=O)CSC2=NCCS2)c1OC (stereo not given) -3.83%
O=C(CCCCCN1C(=O)C2C3C=CC(C3)C2C1=O)Nc1ccccn1 (stereo not given) 2.11%
Cc1cc(C)cc(NC(=O)N2CCC(N(C)CCC(C)C)CC2)c1 3.06%
CC(C)c1ccc(S(=O)(=O)NC2CCCC2)cc1 -3.8%
COC1=C[C@H](C(=O)NCCNC(C)=O)[C@H](C)[C@@H](c2ccccc2)CC1=O 4.85%
Cc1sc2nc(SCC(=O)c3ccc(O)c(O)c3)n(Cc3ccco3)c(=O)c2c1C 15.9%
C=CCN(C(=O)[C@@H](CCCC)[C@@H](O)c1ccc(Cl)cc1)c1ccccc1 11.4%
Cc1ccc(C(=O)C2CCN(CC(=O)NCCC(C)C)CC2)cc1 -6.22%
C=CCn1c(SCC(N)=O)nnc1-c1ccccc1OC -8.66%
CCOc1ccc(Br)cc1S(=O)(=O)Nc1ccc(S(=O)(=O)Nc2cc(C)on2)cc1 -5.64%
CCN(C(=O)[C@@H](C1CC1)[C@@H](O)c1ccc2ccccc2c1)c1ccccc1 7.43%
O=C1CC[C@@H](COc2ccc3[nH]cc(-c4ccccc4)c3c2-c2ccccc2)N1 -16.4%
Cc1cc(C(=O)NNC(=S)NC(C)c2ccccc2)cs1 (stereo not given) 9.44%
C[C@H](NC(=O)c1nc[nH]c1C(=O)NCC(=O)OC(C)(C)C)c1ccccc1 4.61%
O=C(NCCc1c[nH]c2ccc(Cl)cc12)c1ccc([N+](=O)[O-])cc1 -1.95%
CCOC(=O)C1CCN(C(=O)C(C)(C)NC(=O)Nc2ccccc2Cl)CC1 -4.18%
Cc1ccc(-n2c(SCC(=O)Nc3cccc4ccccc34)nnc2-c2ccccn2)cc1 -6.55%
Cc1cc(C)n2ncc(C(=O)Nc3ccc4c(c3)OCCO4)c2n1 -3.85%
O=S1(=O)c2c(NCc3ccco3)cccc2Oc2ccccc2CN1Cc1cn(Cc2cccc(C(F)(F)F)c2)nn1 -9.48%
C=CCN1C(=O)[C@H](CC(=O)NCCCN2CCCC2=O)[C@@]2(C(=O)OCC)CCCC=C12 -5.84%
CCOc1ccc(Br)cc1S(=O)(=O)Nc1cccc(S(=O)(=O)N(CC)CC)c1 0.81%
CC(CCN1CCC(C(O)(c2ccccc2)c2ccccc2)CC1)Oc1ccc([N+](=O)[O-])cc1Cl (stereo not given) 14.3%
CCOC(=O)[C@]12CCCC=C1N(CCCOC)C(=O)[C@@H]2CC(=O)N1CCOCC1 -0.44%
CC(=O)OC12CCCN(C1)/C(=C/c1ccncc1)C2 (stereo not given) -16.8%
O=C(NN1C(=O)C2C3C=CC(C4CC34)C2C1=O)c1ccc(Cl)cc1 (stereo not given) -2.31%
CC(C)(C)OC(=O)NCCCCCNC(=O)c1[nH]cnc1C(=O)Nc1nccs1 -0.11%
C=CS(=O)(=O)N(Cc1nnn(Cc2ccccc2)c1Br)[C@H](C(=O)OC)C(C)C 5.21%
CCCSc1nc(NCc2ccco2)c2c3c(sc2n1)COC(C)(CC)C3 (stereo not given) -57.9%
CC(C)(C)NC(=O)C(c1cccnc1)N(C(=O)c1cnco1)c1ccc(C(C)(C)C)cc1 (stereo not given) -5.34%
COC(=O)C1CN(CCc2ccccc2)CCS(=O)(=O)N1Cc1cccc(Cl)c1 (stereo not given) 2.53%
COC(=O)CC1CCc2cc(C)cc(C(CC(C)C)NC(=O)[C@H](CC(C)C)NC(=O)OCc3ccccc3)c2O1 (stereo not given in full) -2.1%
CCOC(=O)[C@]12CCCCC/C=C\1N(Cc1ccc(OC)cc1)C(=O)[C@H]2CC(=O)NCCCN1CCCC1=O -0.03%
C=CCN(C)CC#Cc1ccccc1 -2.28%
CCCCNC(=O)C[C@H]1C[C@@]2(C(=O)OC)C(=C[C@H](COCc3ccccc3)O[C@@H]2C)N(Cc2ccc(Cl)cc2Cl)C1=O 9.41%
CN(C)CC(=O)N[C@@H]1C[C@@H]2O[C@H](CO)CC[C@@H]2O[C@@H]1CCc1ccc(C#Cc2ccccc2)cc1 7.99%
CCNC(=O)CN(c1ccc(C)cc1)S(=O)(=O)c1ccc(SC)cc1 2.9%
O=S(=O)(c1ccccc1)c1nc(-c2ccccc2F)oc1NCc1cccnc1 12.6%
C=CCn1c(N)cc(=O)nc1SCC(=O)Nc1cccc2ccccc12 -27%
Nn1c(SCC(=O)N2c3ccccc3Sc3ccccc32)nnc1-c1n[nH]c2c1CCC2 -5.44%
COc1ccc(-c2cc(C(=O)N3CCN(Cc4ccc5c(c4)OCO5)CC3)on2)cc1OC -0.99%
O=C(Nc1cc(F)cc(F)c1)OC1CCC12CCC(c1ccccc1)CC2 (stereo not given) 7.13%
